From article PMC5540273 (PLoS ONE, 2017) come the findings set out here.

Among the test systems are PIKFYVE; PIM1; PIM2; PIM3; PIP5K1A; PIP5K1C; PIP5K2B.
What all share (settings): concentration: 1 μM, replicates: in singlicate; n = 1
The subject of the next test is T1, PIK4CB.
T1 construct: gene PI4KB

The next test concerns T2, PIP5K2C.
T2 construct: gene PIP4K2C

The next test deals with T3, PKAC-alpha.
T3 construct: gene PRKACA
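Further: KINOMEscan kinase panel screen.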

On to `Cc1ccccc1-c1cc(-c2c[nH]nc2-c2ccccn2)ccn1` [GW680061], for which the “%Inh” value in the test with PIK4CB was found to be 0%; in the test with PIKFYVE it was 0%; in the test on PIM1, 0%; with PIM2, 0%; with PIM3, 0%; in the test with PIP5K1A, 12%. For the same compound, the “%Inh” value with PIP5K1C was 39%; in the test on PIP5K2B, 15%; in the test with PIP5K2C, 28%; with PKAC-alpha, 0%.
Regarding `FC(F)(F)c1ccccc1-c1cc(-c2c[nH]nc2-c2ccccn2)ccn1` [GW679396], the “%Inh” value worked out at 0% with PIK4CB; 0% in the test with PIKFYVE; 0% in the test on PIM1; 0% with PIM2; 0% in the test on PIM3; 5% in the test with PIP5K1A. The “%Inh” value is given as 32% in the test on PIP5K1C, 15% in the test on PIP5K2B, 0% in the test on PIP5K2C and 0% with PKAC-alpha.
Turning to `CSc1ccc(-c2nc3n(c2-c2ccncc2)CCC3)cc1` [SKF-105561], the “%Inh” value in the test with PIK4CB is given as 24%; in the test with PIKFYVE, 11%; with PIM1 it was 0%; with PIM2, 0%; in the test with PIM3 it was 1%; with PIP5K1A, 37%. In addition, the “%Inh” value amounted to 0% with PIP5K1C, 21% in the test on PIP5K2B, 0% in the test on PIP5K2C and 5% in the test with PKAC-alpha.
For the compound `COC(=O)c1cccc(NC(=O)NC2CCN(c3ccnc(Nc4ccc(F)cc4)n3)C2)c1` (centres unmarked) [GSK1379725], the “%Inh” value worked out at 6% with PIK4CB; 0% with PIKFYVE; 30% in the test with PIM1; 0% in the test on PIM2; 0% with PIM3; 0% in the test with PIP5K1A. The “%Inh” value came out at 14% with PIP5K1C, 9% in the test on PIP5K2B, 0% in the test with PIP5K2C and 0% in the test on PKAC-alpha.
With `O=C1NC(=O)C(c2ccc(Cl)cc2)=C1Nc1cccc(Cl)c1` [SB-317651], the “%Inh” value in the test with PIK4CB is reported as 8%; in the test on PIKFYVE it was 12%; in the test on PIM1 it was 0%; in the test on PIM2 it was 0%; with PIM3, 2%; with PIP5K1A it was 0%. In addition, the “%Inh” value with PIP5K1C was found to be 28%; in the test on PIP5K2B, 0%; in the test on PIP5K2C it was 20%; with PKAC-alpha it was 3%.
In the case of `O=C1NC(=O)C(c2ccc(Cl)cc2)=C1Nc1ccc(O)cc1` [SB-340867], the “%Inh” value with PIK4CB was found to be 13%; in the test on PIKFYVE it was 9%; in the test with PIM1 it was 0%; with PIM2 it was 3%; with PIM3, 0%; in the test on PIP5K1A it was 0%. The “%Inh” value in the test with PIP5K1C is 40%; in the test on PIP5K2B, 0%; with PIP5K2C, 0%; in the test with PKAC-alpha, 0%.
Take `CS(=O)(=O)CCNCc1nc(-c2ccc3ncnc(Nc4ccc(OCc5ccccc5)c(Cl)c4)c3c2)cs1.Cl` [GW582764]: the “%Inh” value is listed as 0% in the test with PIK4CB; 25% with PIKFYVE; 14% in the test on PIM1; 0% with PIM2; 0% in the test with PIM3; 47% in the test on PIP5K1A. Besides, the “%Inh” value in the test on PIP5K1C was 52%; in the test with PIP5K2B, 10%; in the test with PIP5K2C, 56%; in the test on PKAC-alpha, 0%.
Consider `Cc1ccc(NC(=O)Nc2ccccc2F)cc1-c1ccc(C(=O)Nc2ccncc2)cc1` [GSK1398477], for which the “%Inh” value in the test with PIK4CB stood at 0%; with PIKFYVE, 0%; in the test on PIM1, 6%; with PIM2, 0%; in the test on PIM3 it was 0%; with PIP5K1A it was 0%. Further, the “%Inh” value is on record as 0% in the test with PIP5K1C, 0% with PIP5K2B, 0% in the test on PIP5K2C and 46% in the test on PKAC-alpha.
Take `Nc1ncnc2occ(-c3ccc4c(c3)CCN4C(=O)Cc3cc(F)ccc3F)c12` [GSK2645446]: the “%Inh” value in the test with PIK4CB, with PIKFYVE, with PIM1, with PIM2, in the test with PIM3 and in the test on PIP5K1A was 0% in each case. Besides, the “%Inh” value in the test with PIP5K1C is recorded as 52%; in the test on PIP5K2B, 0%; in the test on PIP5K2C, 16%; in the test on PKAC-alpha, 0%.
For the compound `Cc1ccc(NC(=O)Nc2ccc(Cl)cc2)cc1-c1ccc(C(=O)Nc2ccncc2)cc1` [GSK1398472], the “%Inh” value in the test on PIK4CB is recorded as 5%; in the test on PIKFYVE, 0%; in the test with PIM1, 9%; in the test on PIM2 it was 0%; with PIM3 it was 0%; in the test with PIP5K1A it was 11%. Moreover, the “%Inh” value was determined as 41% in the test with PIP5K1C, 12% in the test on PIP5K2B, 2% in the test on PIP5K2C and 7% with PKAC-alpha.
Turning to `c1ccc(-c2ccnc3[nH]ccc23)cc1` [SB-693578], the “%Inh” value with PIK4CB was 4%; with PIKFYVE, 11%; in the test on PIM1, 0%; with PIM2, 0%; in the test on PIM3 it was 0%; with PIP5K1A it was 40%. In addition, the “%Inh” value was found to be 28% in the test on PIP5K1C, 4% with PIP5K2B, 18% with PIP5K2C and 0% in the test with PKAC-alpha.
In the case of `COc1ccc2cc(-c3nc(-c4ccccc4C(C)C)[nH]c3-c3ccncc3)ccc2c1` [SB-660566], the “%Inh” value in the test on PIK4CB is 0%; with PIKFYVE it was 0%; with PIM1, 15%; with PIM2 it was 0%; with PIM3 it was 0%; in the test with PIP5K1A, 18%. Further, the “%Inh” value came out at 0% in the test with PIP5K1C, 38% with PIP5K2B, 0% with PIP5K2C and 0% in the test with PKAC-alpha.
Consider `Cl.Cl.Cl.N#Cc1ccc(CCNc2nccc(-c3cccc(CN4CCNCC4)c3)n2)cc1` [GSK2137462], for which the “%Inh” value is on record as 26% with PIK4CB; 0% with PIKFYVE; 20% with PIM1; 0% in the test on PIM2; 13% in the test on PIM3; 0% in the test on PIP5K1A. Also, the “%Inh” value in the test with PIP5K1C is 0%; with PIP5K2B it was 0%; in the test with PIP5K2C it was 11%; in the test with PKAC-alpha, 13%.
With `Nc1cccc(-c2ccc3c(N)n[nH]c3c2)n1` [GSK2192730], the “%Inh” value came to 30% in the test with PIK4CB; 0% with PIKFYVE; 26% in the test with PIM1; 0% with PIM2; 13% with PIM3; 39% with PIP5K1A. The “%Inh” value in the test on PIP5K1C worked out at 0%; in the test with PIP5K2B, 4%; with PIP5K2C, 0%; in the test with PKAC-alpha it was 0%.
Regarding `CNc1nc(-c2ccc3c(N)n[nH]c3c2)cc(N2C[C@@H](C(=O)NC3CCCCC3)OC[C@H]2C)n1` [GSK2375584], the “%Inh” value in the test on PIK4CB was determined as 0%; in the test with PIKFYVE it was 0%; in the test on PIM1, 11%; in the test on PIM2, 0%; in the test with PIM3, 0%; in the test on PIP5K1A, 34%. In addition, the “%Inh” value came to 54% with PIP5K1C, 21% in the test on PIP5K2B, 27% in the test on PIP5K2C and 5% in the test with PKAC-alpha.
As to `CNC(=O)c1ccc(C)c(-n2c(C)cc(OCc3ccc(F)cc3F)c(Br)c2=O)c1`, the “%Inh” value was 0% in the test with PIK4CB; 40% with PIKFYVE; 0% with PIM1; 0% in the test on PIM2; 0% with PIM3; 0% with PIP5K1A. Besides, the “%Inh” value came out at 1% with PIP5K1C, 0% in the test on PIP5K2B, 0% in the test on PIP5K2C and 0% in the test with PKAC-alpha.
Take `COc1ccc(Nc2nccc(N3CCC(NC(=O)C(C)c4ccc(Cl)cc4)CC3)n2)cc1` (centres unmarked) [GSK1379812]: the “%Inh” value with PIK4CB worked out at 11%; in the test on PIKFYVE it was 0%; in the test on PIM1, 0%; in the test on PIM2 it was 0%; with PIM3, 2%; in the test with PIP5K1A, 0%. Also, the “%Inh” value in the test on PIP5K1C was 29%; in the test on PIP5K2B it was 63%; in the test on PIP5K2C, 9%; in the test with PKAC-alpha, 17%.
